A selection: hits, their analogues and other compounds. The true share with any hit is near 18%.
DT40 TDP1 no CPT: qHTS for Inhibitors of human tyrosyl-DNA phosphodiesterase 1 (TDP1): qHTS in cells in absence of CPT; hit rate 15% among 420,000; DT40 Tdp1-/- hTDP1 cells, no CPT, ATP luminescence, 48 h; AID 686978, 2013; Potency, µM (titrated, usually from 46.2 µM), for the others: top-dose activity change, negative = growth inhibition, actives largely listed as inhibitors; further: potency means the concentration at half of the fitted maximal effect; nearly all actives have a fitted effect of over 55% in size
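Chicken DT40 Tdp1-/- cells stably complemented with human TDP1 were seeded at 400 cells/well with DMSO in place of 20 nM camptothecin. After compound pinning, cells grew at least 48 hr at 37 °C; viability read by CellTiter-Glo luminescence.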
Gal4-VP16 FLuc: Gal4-VP16 reporter inhibition counter-screen; Potency, µM (doses to about 53.6 µM), for inactives: at the highest dose activity, negative = inhibition, usual class: inhibitors; AID 2546; hit rate 3.5% among 310,000; Drosophila S2 Gal4-VP16 UAS-luciferase, luminescence, 20 h;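 further: Gal4-VP16 expression switched on by copper sulfate through the metallothionein promoter; potency means the concentration at half of the fitted maximal effect; nearly all actives have a fitted effect of over 50% in size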
LDHA block: inhibitors of human lactate dehydrogenase A. activity change, % (values are at about 110 or 230 µM). P00338. hit rate 0.15% among 480,000. purified LDHA, NADH/diaphorase-resazurin fluorescence; stronger effect = lower value. AID 1347041; in the data active means activity change below about -30%; inconclusive means mostly about -25% to -30%;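 further: plate controls were DMSO wells for no effect and wells without enzyme for full effect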
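LDH5 2 nM; NADH 0.06 mM, pyruvate 0.2 mM; 200 mM Tris pH 7.4, EDTA, Tween-20; 5 min RT. Detection: diaphorase 0.133 mg/mL + resazurin 37 µM, fluorescence ex540/em590 at 0 and 20 min; normalized to enzyme-free and DMSO wells.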
TDP1 cell CPT: growth inhibition of DT40 Tdp1-/-;hTDP1 cells with camptothecin (screen for TDP1 inhibitors); hit rate 12% among 420,000; chicken DT40 Tdp1-/-;hTDP1 cells + 20 nM CPT, ATP luminescence, 48 h; Potency, µM (highest dose often 46.2 µM), inactives show at the top dose activity change, negative = growth inhibition, actives largely listed as inhibitors; further: potency means the concentration at half of the fitted maximal effect; nearly all actives have a fitted effect of over 55% in size
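Chicken DT40 Tdp1-/- cells stably complemented with human TDP1 were seeded at 400 cells/well in medium containing 20 nM camptothecin, exposed to pin-transferred compounds, and grown at 37 °C for at least 48 hr. Viability was read as ATP luminescence.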
RORg inh: blocks mouse ROR gamma transcriptional activity. hit rate 5.4% among 310,000. Drosophila S2 Gal4-RORgamma UAS-luciferase reporter, 20 h. P51450. Potency, µM (series often up to 53.6 µM), without a hit: top-dose activity change, negative = inhibition, most hits filed as inhibitors. AID 2551; further: potency means the concentration at half of the fitted maximal effect; nearly all actives have a fitted effect of over 60% in size
Target sequence (P51450 whole entry, looked up, the tested form may be a part): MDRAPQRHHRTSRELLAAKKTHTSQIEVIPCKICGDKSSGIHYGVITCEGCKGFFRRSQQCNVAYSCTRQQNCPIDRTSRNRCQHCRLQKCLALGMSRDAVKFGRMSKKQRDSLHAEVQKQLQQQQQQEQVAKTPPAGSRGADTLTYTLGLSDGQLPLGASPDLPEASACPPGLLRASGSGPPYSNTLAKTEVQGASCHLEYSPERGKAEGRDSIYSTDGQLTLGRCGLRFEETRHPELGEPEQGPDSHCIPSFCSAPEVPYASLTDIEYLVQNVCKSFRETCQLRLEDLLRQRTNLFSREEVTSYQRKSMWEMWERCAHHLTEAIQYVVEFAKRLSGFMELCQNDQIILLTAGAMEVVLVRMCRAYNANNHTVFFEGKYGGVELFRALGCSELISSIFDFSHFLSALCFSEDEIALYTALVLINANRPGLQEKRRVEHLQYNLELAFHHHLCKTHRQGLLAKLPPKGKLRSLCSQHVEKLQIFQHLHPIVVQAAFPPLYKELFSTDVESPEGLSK
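Drosophila S2 cells stably expressing Gal4-DBD/mouse RORγ fusion under metallothionein promoter plus UAS-luciferase; compound 1 h, then 700 uM CuSO4 induction for 20 h at ambient temperature; inhibition read as reduced luminescence.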
IL1B secr inh: inhibitors of inflammasome signaling (IL-1 beta secretion). hit rate 4.7% among 360,000. AID 743279. THP-1 LPS/ATP IL-1B secretion, AlphaLISA, 16 h; stronger effect = lower value. activity change, % at 57.5 µM; in the data active means activity change below about -50%; inconclusive means mostly about -30% to -49%
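THP-1 cells pretreated 1 hr with compounds (up to 57.5 uM final), then stimulated with LPS (250 ng/mL final) plus ATP (1.25 mM final); secreted IL-1B measured by AlphaLISA after 16 hr, decreased signal indicating inhibition.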
* hit, by the source's call; ? = inconclusive; . = not tested or not shown; [ ] = dose if it differs, or a comment. Unless noted, the call rests on the fitted dose curve; in most records, active means well fitted curve in the direction sought with a large enough effect; inconclusive means small, poorly fitted or top-dose-only effect, or another doubt; inactive means no such curve, though single readings can be large; an effect the other way counts as inactive or inconclusive. Unless noted, on the % scale 0 is the no-effect control and ±100 the full control effect.

SMILES | DT40 TDP1 no CPT | Gal4-VP16 FLuc | LDHA block | TDP1 cell CPT | RORg inh | IL1B secr inh
CCCCCCC1(C)NC(c2ccc3c(c2)OCO3)=CC(c2cc(Br)ccc2O)N1 (configuration not stated) | . | . | -1 | . | . | .
COc1ccc(Cn2c(C(=O)O)c(CNCC(C)c3ccccc3)c3ccc(OC)cc32)cc1 (configuration not stated) | 23µM* | . | -3 | ? | . | .
Cc1ccccc1C(=O)Nc1sc(C)c(C)c1C#N | . | . | 0 | . | . | .
COCCCNC(=O)c1sc2ncn(CC(=O)Nc3ccc(C)c(Cl)c3)c(=O)c2c1C | 21µM* | -11% | 1 | ? | ? | 17
CCOc1cccc(OCCn2cnc3ccccc3c2=O)c1 | -1% | 13% | -3 | 15% | 44% | 17
O=C(NCCCN1CCOCC1)c1ccc(S(=O)(=O)Nc2cccc(C(F)(F)F)c2)cc1 | ? | . | -6 | -23% | . | 20
COc1cc(/C=N/NC(=O)COc2c(C)cc([N+](=O)[O-])cc2C)ccc1OC(=O)c1ccccc1 | 21µM* | 24% | -4 | 13µM* | 24% | 62
Cn1c(SCc2c(F)cccc2Cl)nnc1-c1cccs1 | ? | 11% | -5 | -10% | 20% | -16
Cc1nc2cc(-c3ccccc3)nn2c(C)c1CCC(=O)NCCC(C)C | . | . | 3 | . | . | .
COc1ccc2c(COC(=O)c3ccccc3OCC3CCCO3)cc(=O)oc2c1 (configuration not stated) | . | . | 0 | . | . | .
Cn1c(=O)c2c(-c3ccccc3Cl)n(-c3cccc(O)c3)cc2n(C)c1=O | . | . | 15 | . | . | .
CC(=O)Nc1ccc(NC(=O)C2Cc3c(-c4ccc5c(c4)OCO5)ccnc3O2)cc1 (configuration not stated) | -6% | . | -7 | -7% | . | -2
COc1ccc(CNC(=O)[C@@H]2CC=C[C@@H]3CCN(Cc4ccc(OC)c(OC)c4)C(=O)[C@@H]32)cc1 | -13% | . | . | -15% | . | .
COc1ccc(C(CCN2CCOCC2)c2c(OC)cc(OC)c3c(C)cc(=O)oc23)cc1 (configuration not stated) | 18µM* | -15% | 0 | 23µM* | -10% | 6
Cc1nc2c(C(=O)NCc3ccco3)cnn2c(C)c1Cc1ccc(F)cc1Cl | ? | -11% | -1 | 11µM* | ? | 0
O=C(c1cn(-c2ccccc2)nc1-c1ccncc1)n1nnc2ccccc21 | -29% | . | 1 | 16µM* | . | -18
O=C1CN(C(=O)Cn2ccc3c(Br)cccc32)CCN1 | . | . | 5 | . | . | .
COCCNC(=O)c1cc(-c2ccccn2)nc2ccccc12 | . | . | 2 | . | . | .
CNC(=S)NNC(=O)c1csc(C)c1 | . | . | 1 | . | . | .
Cc1ccn2cc(-c3cccc(NC(=O)c4cccs4)c3)nc2c1 | 21µM* | ? | -7 | ? | -27% | -99*
COc1ccc2c(c1)/C(=N/OC(=O)c1cc(Cl)ccc1SC)CCC2 | . | . | 7 | . | . | .
O=C(COc1cccnc1[N+](=O)[O-])N1CCc2ccccc21 | -2% | ? | -7 | -12% | 2% | -1
CS(=O)(=O)c1ccccc1-c1nnc(NC(=O)c2ccco2)o1 | 20% | . | -3 | -1% | . | -2
COc1cc2c(cc1OC)C(COc1cc(C)cc(C)c1)N(C(=O)COc1ccccc1)CC2 (configuration not stated) | 23µM* | . | 3 | ? | . | .
O=C(/C=C/c1cccc(Cl)c1Cl)c1ccc(OC(F)F)cc1 | . | . | 14 | . | . | .
SMILES | DT40 TDP1 no CPT | Gal4-VP16 FLuc | LDHA block | TDP1 cell CPT | RORg inh | IL1B secr inh
O=C(NNC1=Nc2ccccc2SC1)c1ccccc1F | ? | 0.71µM* | 2 | ? | 0.89µM* | -12
CCc1cccc(CC)c1NC(=O)CCc1ncc(-c2ccccc2)o1 | . | . | 0 | . | . | .
COc1cc(OC)nc(Nc2nc(C(N)Cc3ccc(C(F)(F)F)cc3)cs2)n1 (configuration not stated) | ? | . | -5 | ? | . | -111*
C(=NN=C(NN=Cc1cccs1)NN=Cc1cccs1)c1cccs1 | 2.9µM* | . | 9 | 5.2µM* | . | -1
O=C(CCn1c(=O)[nH]c2ccccc2c1=O)N1CCN(c2ccc(Cl)cc2)CC1 | -25% | 0% | -9 | ? | 3% | 23
CS(=O)(=O)c1ccc(Cl)c(NC(=O)CN2CCN(S(=O)(=O)/C=C/c3ccccc3)CC2)c1 | 3.3µM* | . | -1 | ? | . | -17
CCOC(=O)c1[nH]c(C)c(CCC(=O)Nc2cc(C)ccc2OC)c1C | ? | . | -1 | -28% | . | .
O=C(Nc1cccc(-c2nnc(-c3ccccc3)o2)c1)c1ccc(Br)o1 | ? | 0% | 1 | 18µM* | ? | -24
CCCNc1nc(N2CCCC2)nc(N2CCCC2)n1 | 13µM* | 23% | -3 | ? | -26% | -65*
CCOC(=O)/C(=C\c1cn(C)c2ccccc12)[N+](=O)[O-] | ? | 0% | 1 | ? | ? | -85*
CC(C)(CCc1ccccn1)C(=O)C(CCc1ccccn1)CCc1ccccn1 | ? | . | -8 | ? | . | -55*
CCc1ccccc1N1CC(c2nc3ccccc3n2CCOc2ccc(Cl)c(C)c2)CC1=O (configuration not stated) | 21µM* | . | 1 | 10µM* | . | .
O=C(COc1cc(F)cc(F)c1)NC1CCS(=O)(=O)C1 (configuration not stated) | . | . | 8 | . | . | .
Cc1ccc(CN2C(=O)C(=O)c3cc(Br)cc(C)c32)cc1 | 1.5µM* | . | 15 | 2.3µM* | . | .
CCCN(CCC)C(=O)CSc1nc2ccccc2c(=O)n1Cc1ccco1 | 21µM* | . | 1 | 18µM* | . | .
NCCCNc1ccc([N+](=O)[O-])cc1C(F)(F)F | 13µM* | -5% | -11 | -6% | 0% | -51*
CCN(CC)CCN(C(=O)c1ccc2c(c1)OCCO2)c1nc2ccc(C)cc2s1 | -24% | -1% | -1 | ? | -4% | -51*
C/C=C/C=C/C(=O)Nc1ccccc1SC | . | . | -8 | . | . | .
CCN(CC(=O)NCc1ccc(F)cc1)Cc1nc2cc(Cl)ccc2c(=O)[nH]1 | ? | ? | -6 | -13% | 7% | -18
COc1ccc(C2CC(=O)c3c(O)cc(O)cc3O2)c(CC=C(C)C)c1OC (configuration not stated) | ? | . | 6 | 23µM* | . | 10
O=C(NC1CCN(C(=O)N2c3ccccc3Sc3ccccc32)CC1)c1ccccc1Cl | 23µM* | 7% | 5 | ? | 39% | -59*
O=C(NNC1=Nc2ccccc2SC1)c1cccc([N+](=O)[O-])c1 | 23µM* | -26% | -7 | 16µM* | ? | 53
COc1cc(CN2CC(=O)N(c3ccc(C)cc3)C2=S)cc(OC)c1OC | 26µM* | -28% | 1 | ? | 40% | 2
Cc1cc([N+](=O)[O-])ccc1NCc1cccc2ccccc12 | 16µM* | . | -13 | ? | . | -66*

Compound activity as filed in PubChem BioAssay.
